Assay results reported in PubChem BioAssay AID1159580 (chemical genetic matrix, 2015).
The whole screen tested about 5,500 compounds, of which about 2,000 (36%) were called active. Another 18% or so got no clear call; they are omitted. No stated cut-off is given here; in the data, active means normalized growth mostly below about 0.91 (no sharp cut-off); inconclusive means no clear call, values can overlap the other calls; inactive means mostly above about 0.92. The list shows a part of the results.

Experiment: chemical genetic growth profiling, strain panel (AID 1159580);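 further: tested at 20 µM; growth read once vehicle control cultures reached saturation at 30 °C; 1 = growth at the plate median or of vehicle wells; lower values mean less growth of the strain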
Conditions: S. cerevisiae deletion strains, growth OD

Measured: normalized growth

C/C=C/C(=O)N(CC)c1ccccc1C
inactive: locus YAL021C, strain ccr4, active compounds read low 1.02 | locus YAL026C, strain drs2, active compounds read low 1.01 | locus YAL030W, strain snc1, active compounds read low 1 | locus YBL061C, strain skt5, active compounds read low 0.995 | locus YBR009C, strain hhf1, active compounds read low 1.02 | locus YBR023C, strain chs3, active compounds read low 1.01 | locus YBR171W, strain sec66, active compounds read low 1 | locus YBR231C, strain swc5, active compounds read low 1 | locus YBR279W, strain paf1, active compounds read low 1 | locus YCL011C, strain gbp2, active compounds read low 0.997 | locus YCL016C, strain dcc1, active compounds read low 0.998 | locus YCL061C, strain MRC1, active compounds read low 1.01 | locus YCL069W, strain vba3, active compounds read low 1.01 | locus YCR088W, strain abp1, active compounds read low 1 | locus YDL005C, strain med2, active compounds read low 1 | locus YDL040C, strain nat1, active compounds read low 1 | locus YDR001C, strain nth1, active compounds read low 1 | locus YDR069C, strain doa4, active compounds read low 1.02 | locus YDR137W, strain rgp1, active compounds read low 1.02 | locus YDR159W, strain sac3, active compounds read low 1 | locus YDR195W, strain ref2 0.986 | locus YDR297W, strain sur2, active compounds read low 1 | locus YDR334W, strain swr1, active compounds read low 0.997 | locus YDR335W, strain msn5, active compounds read low 1.01 | locus YDR392W, strain spt3, active compounds read low 0.942 | locus YEL003W, strain gim4, active compounds read low 1.01 | locus YEL037C, strain rad23, active compounds read low 1.01 | locus YEL061C, strain CIN8 (second series), active compounds read low 1.01 | locus YER015W, strain faa2, active compounds read low 1.01 | locus YER016W, strain bim1, active compounds read low 1.01 | locus YER111C, strain swi4, active compounds read low 0.995 | locus YER155C, strain BEM2 (second series), active compounds read low 1.01 | locus YFR010W, strain ubp6, active compounds read low 1.02 | locus YGL167C, strain pmr1, active compounds read low 1 | locus YGL173C, strain kem1, active compounds read low 1.01 | locus YGL227W, strain vid30, active compounds read low 1.01 | locus YGL240W, strain doc1, active compounds read low 1.02 | locus YGL253W, strain hxk2, active compounds read low 1.01 | locus YHR013C, strain ard1, active compounds read low 1.01 | locus YHR027C, strain rpn1, active compounds read low 1.02 | locus YHR030C, strain SLT2, active compounds read low 1.03 | locus YHR079C, strain IRE1, active compounds read low 1.02 | locus YHR142W, strain chs7, active compounds read low 1.02 | locus YJL092W, strain hpr5, active compounds read low 1 | locus YJL095W, strain BCK1 (second series), active compounds read low 1 | locus YJL095W, strain BCK1, active compounds read low 0.977 | locus YJL115W, strain asf1, active compounds read low 1 | locus YJL129C, strain trk1, active compounds read low 1.03 | locus YJL154C, strain vps35, active compounds read low 1.01 | locus YJL164C, strain tpk1, active compounds read low 1.01 | locus YJL166W, strain qcr8, active compounds read low 1.02 | locus YJL187C, strain SWE1, active compounds read low 1.01 | locus YJR066W, strain TOR1, active compounds read low 0.966 | locus YKL160W, strain elf1, active compounds read low 1.01 | locus YKR026C, strain gcn3, active compounds read low 1.01 | locus YKR091W, strain srl3, active compounds read low 1 | locus YLL001W, strain dnm1, active compounds read low 0.996 | locus YLL026W, active compounds read low 1.01 | locus YLL041C, strain sdh2, active compounds read low 1.01 | locus YLR027C, strain aat2, active compounds read low 0.996 | locus YLR113W, strain HOG1, active compounds read low 0.969 | locus YLR221C, strain rsa3, active compounds read low 1 | locus YLR258W, strain gsy2, active compounds read low 1.01 | locus YLR262C, strain YPT6 (second series), active compounds read low 1 | locus YLR320W, strain mms22, active compounds read low 1 | locus YLR342W, strain FKS1, active compounds read low 1 | locus YLR357W, strain rsc2, active compounds read low 1.02 | locus YLR370C, strain arc18, active compounds read low 1.01 | locus YLR384C, strain iki3, active compounds read low 0.998 | locus YML120C, strain ndi1, active compounds read low 1 | locus YMR058W, strain fet3, active compounds read low 1.02 | locus YMR125W, strain sto1, active compounds read low 1.01 | locus YMR129W, active compounds read low 1 | locus YMR205C, strain PFK2, active compounds read low 1.01 | locus YMR231W, strain pep5, active compounds read low 1.01 | locus YNL071W, strain lat1, active compounds read low 1 | locus YNL183C, strain NPR1, active compounds read low 0.975 | locus YNL209W, strain ssb2, active compounds read low 1 | locus YNL248C, strain rpa49, active compounds read low 0.993 | locus YNL322C, strain KRE1 (second series), active compounds read low 1.01 | locus YNR049C, strain mso1, active compounds read low 1.01 | locus YOR001W, strain rrp6, active compounds read low 1.03 | locus YOR070C, strain gyp1, active compounds read low 1 | locus YOR080W, strain dia2, active compounds read low 1 | locus YOR083W, strain WHI5, active compounds read low 1.02 | locus YOR106W, strain vam3, active compounds read low 1.04 | locus YOR231W, strain MKK1, active compounds read low 1.02 | locus YOR265W, strain rbl2, active compounds read low 1 | locus YOR270C, strain vph1, active compounds read low 0.999 | locus YOR290C, strain snf2, active compounds read low 1.01 | locus YPL051W, strain arl3, active compounds read low 1 | locus YPL078C, strain atp4, active compounds read low 1.02 | locus YPL106C, strain sse1, active compounds read low 1.01 | locus YPL240C, strain hsp82, active compounds read low 1 | locus YPL256C, strain CLN2, active compounds read low 0.986
